# Results reported in PubChem BioAssay AID740 (SRMLSC, 2007).
# Among all 96,000 compounds or so, about 65 (0.07%) were called active. The entries come from a sample that favours actives as a whole. Unmarked numbers belong to inactive results. Cut-off read from the data, not from the text of the source: active = inhibition above about 25%; inactive = the rest.
# Test: unspecified inhibition readout at 50 µM (AID 740)
# Conditions: unspecified screen; stronger effect = higher value
row,Compound,inhibition
1,Cc1ccc(NC(=S)C2=C(O)c3sccc3N(C)S2(=O)=O)cc1,52.4% (active)
2,CCc1c(C)nc2[nH]nc(-c3ccccc3C)n2c1=O,36.2% (active)
3,Cc1cc(=O)n2c(-c3ccccc3C)n[nH]c2n1,0.44%
4,Cc1nc2scc(-c3ccccc3)c2c(=O)n1/N=C/c1ccco1,inactive
5,Cc1ccc(NC(=O)c2noc3c2CCc2ccccc2-3)cc1,inactive
6,CCc1c(C)nc2[nH]nc(-c3ccccc3)n2c1=O,39.6% (active)
7,Cc1ccc(NC(=O)C2CCN(S(=O)(=O)c3cccs3)CC2)cc1C,0.17%
8,NC(=O)CSc1nnc2sc3ccccc3n12,20.1%
9,CC(C)NC(=O)CSc1nnc2sc3ccccc3n12,29.1% (active)
10,CC(=O)N1CCN(S(=O)(=O)c2cccc(C(=O)Nc3nc4c(s3)CCCC4)c2)CC1,0.78%
11,COc1ccccc1Cn1c(=O)[nH]c2cccnc21,inactive
12,COc1ccc(C(=O)C(CN2CCOCC2)c2ccccc2)cc1 (centres undefined),41.7% (active)
13,CC(C)c1cc(NC(=O)C(C)(C)C)cc(C(C)C)c1O,0.31%
14,Cc1ccc(C2NC(=O)Cc3ccccc32)cc1 (centres undefined),0.52%
15,Cc1cc(C(=O)CSc2nnnn2-c2ccc(Cl)cc2)c(C)n1CC1CCCO1 (centres undefined),0.29%
16,Cc1c(NC(=O)c2c(F)c(F)c(F)c(F)c2F)c(=O)n(-c2ccccc2)n1C,0.88%
17,CC1CCCN(c2ccc(C(=O)NCc3cccs3)cn2)C1 (centres undefined),0.47%
18,O=C(NCCc1cccs1)C1CC(c2ccc([N+](=O)[O-])cc2)=NO1 (centres undefined),1.33%
19,O=C1CC(C(=O)Nc2ccccc2)C2(CCCC2)O1 (centres undefined),inactive
20,CCCn1ncc(C(=O)O)c1C,0.49%
21,Cn1nc([N+](=O)[O-])nc1Sc1nnc(-c2ccccc2)o1,28.3% (active)
22,CS(=O)(=O)N1CCN(c2ccccc2NC(=O)Cc2ccc(Cl)cc2)CC1,1.42%

row,Compound,inhibition
1,Cn1nc(C(=O)Nc2c(-c3ccccc3)nc3sccn23)c2ccccc2c1=O,2.2%
2,CCOC(=O)c1cnn(-c2ccccc2)c1-n1cccc1C(=O)C(=O)Nc1ccc(F)cc1,0.4%
3,COc1ccc(-c2nc3nc(C)c(Cc4ccccc4)c(=O)n3[nH]2)cc1,10.2%
4,Cc1cc(Oc2ccc(C#N)cc2)nc(N2CCOCC2)n1,inactive
5,CC(=O)N=C1SC2CS(=O)(=O)CC2N1c1c(Cl)cccc1Cl (centres undefined),0.54%
6,COc1ccc(C2NC(=S)NC3=C2CCc2cc(OC)ccc23)cc1 (centres undefined),inactive
7,CCOC(=O)/C=C1\SCC(=O)N1CC(=O)NC1CCCCC1,0.43%
8,Cc1c(C(=O)Nc2ccncc2)oc2ccccc12,inactive
9,COc1ccc(C(=O)OCC(=O)Nc2ccc(OC(F)F)cc2)c(OC)c1,inactive
10,CSc1nnc(-c2ccc(Cl)cc2Cl)o1,7.66%
11,CC(=O)Cc1nsc(NC(=O)c2ccc(-c3ccccc3Cl)o2)n1,inactive
12,COc1c(N2CCN(C(=S)Nc3ccc(F)cc3)C(C)C2)c(F)cc2c(=O)c(C(=O)O)cn(C3CC3)c12 (centres undefined),0.59%
13,O=C(NCc1cccs1)c1ccc(N2CCCCC2)nc1,26% (active)
14,CCN(CC)CCNc1ncnc2c1sc1nc(N3CCOCC3)c3c(c12)CC(C)(C)SC3,inactive
15,Cc1cc(C)cc(C(=O)N(c2ccccn2)C(C)c2ccco2)c1 (centres undefined),0.71%
16,CCOC(=O)C1=C(C)Nc2nc(SC)nn2C1c1ccc(C(=O)OC)cc1 (centres undefined),0.25%
17,O=C(CC(c1ccccc1)c1ccccc1)Nc1ccc(Cl)cn1,inactive
18,CCS(=O)(=O)Nc1cc(-c2nc3cccnc3s2)ccc1C,0.46%
19,Cc1cc(NC(=O)CSc2nnc(CNc3ccc(F)cc3)n2C2CCCCC2)no1,26.7% (active)
20,O=C1NC2=C(C(=O)c3ccccc32)C(c2ccccc2)N1 (centres undefined),0.35%
21,CCCCCC(O)CCc1n[nH]c(=S)n1-c1ccccc1 (centres undefined),inactive
22,CCC1(c2cccc(Cl)c2)NC(=O)N(Cc2cc(C(=O)OC)c(C)o2)C1=O (centres undefined),inactive
